In the library only some 21% were active in any assay of this set; here they are far more common.
TDP1 cell CPT: DT40-hTDP1 cell growth loss with CPT; hit rate 12% among 420,000; Potency, µM (highest dose often 46.2 µM), for inactives: at the highest dose activity change, negative = growth inhibition, most hits filed as inhibitors; chicken DT40 Tdp1-/-;hTDP1 cells + 20 nM CPT, ATP luminescence, 48 h; note: potency is the fitted concentration of half-maximal effect; nearly all actives have a fitted effect of over 55% in size
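Chicken DT40 Tdp1-/- cells stably complemented with human TDP1 were seeded at 400 cells/well in medium containing 20 nM camptothecin, exposed to pin-transferred compounds, and grown at 37 °C for at least 48 hr. Viability was read as ATP luminescence.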
RORgamma inh: ROR gamma (mouse) transcription inhibition. P51450. Drosophila S2 Gal4-RORgamma UAS-luciferase reporter, 20 h. Potency, µM (titrated, usually from 53.6 µM), inactives show at the top dose activity change, negative = inhibition, hits mostly inhibitors. hit rate 5.4% among 310,000; note: potency is the fitted concentration of half-maximal effect; nearly all actives have a fitted effect of over 60% in size
Target sequence (P51450 whole entry, looked up, the tested form may be a part): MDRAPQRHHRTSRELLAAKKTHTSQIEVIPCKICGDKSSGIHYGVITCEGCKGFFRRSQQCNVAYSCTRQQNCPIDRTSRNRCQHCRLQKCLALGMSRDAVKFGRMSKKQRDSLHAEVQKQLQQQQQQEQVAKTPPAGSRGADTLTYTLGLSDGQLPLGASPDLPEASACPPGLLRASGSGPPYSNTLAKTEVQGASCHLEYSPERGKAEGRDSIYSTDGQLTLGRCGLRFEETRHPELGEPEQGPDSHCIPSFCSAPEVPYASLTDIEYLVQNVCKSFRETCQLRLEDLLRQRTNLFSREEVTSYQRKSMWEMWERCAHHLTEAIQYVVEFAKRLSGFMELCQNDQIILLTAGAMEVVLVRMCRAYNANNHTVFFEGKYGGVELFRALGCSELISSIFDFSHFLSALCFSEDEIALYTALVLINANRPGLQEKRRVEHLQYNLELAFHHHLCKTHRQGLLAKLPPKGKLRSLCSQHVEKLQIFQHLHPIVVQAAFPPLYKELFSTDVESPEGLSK
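In this cell-based reporter format, copper sulfate (700 uM final) drives Gal4–ROR gamma fusion expression from a metallothionein promoter in Drosophila Schneider cells; compounds preincubated 1 hr, reporter read after 20 hr at ambient temperature.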
TDP1 cell noCPT: qHTS for Inhibitors of human tyrosyl-DNA phosphodiesterase 1 (TDP1): qHTS in cells in absence of CPT; DT40 Tdp1-/- hTDP1 cells, no CPT, ATP luminescence, 48 h; hit rate 15% among 420,000; Potency, µM (series often up to 46.2 µM), inactives show at the top dose activity change, negative = growth inhibition, most hits filed as inhibitors; note: potency is the fitted concentration of half-maximal effect; nearly all actives have a fitted effect of over 55% in size
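Seeded 400 DT40-hTDP1 cells/well (vehicle DMSO, no 20 nM CPT); pinned compounds; ≥48 hr at 37 °C; CellTiter-Glo luminescence as viability measure.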
IL1B secr inh: inflammasome signaling inhibition, IL-1 beta readout. AID 743279. activity change, % at 57.5 µM. THP-1 LPS/ATP IL-1B secretion, AlphaLISA, 16 h; hits give low values. hit rate 4.7% among 360,000; in the data active = activity change below about -50%; inconclusive = mostly about -30% to -49%
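Secreted IL-1B measured by AlphaLISA bead assay after 16 h compound exposure of THP-1 cells; compounds (final up to 57.5 uM) added 1 h before LPS (250 ng/mL) and ATP (1.25 mM) stimulation; lower signal means less secretion.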
Gal4-VP16 FLuc: Gal4-VP16 reporter inhibition counter-screen. hit rate 3.5% among 310,000. Drosophila S2 Gal4-VP16 UAS-luciferase, luminescence, 20 h. Potency, µM (series often up to 53.6 µM), for the others: at the highest dose activity, negative = inhibition, usual class: inhibitors. AID 2546;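 note: Gal4-VP16 expression switched on by copper sulfate through the metallothionein promoter; potency is the fitted concentration of half-maximal effect; nearly all actives have a fitted effect of over 50% in size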
ELG1 DNA repair: inhibitors of ELG1-dependent DNA repair in HEK293T cells; HEK293T ELG1-luciferase reporter, luminescence, 16 h; DNA damage induced by 5-fluorouridine; Potency, µM (top dose mostly 46.1 µM), for inactives: at the highest dose activity change, negative = inhibition, hits mostly inhibitors; hit rate 2.3% among 330,000; AID 504467; note: potency is the fitted concentration of half-maximal effect; nearly all actives have a fitted effect of over 55% in size
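Cells (2,000 per well) received 5-fluorouridine plus test compound or DMSO and were incubated 16 hr at 37 °C, 5% CO2. Luciferase activity was read by luminescence 30 min after ONE-Glo addition; signal suppression marked inhibition of damage-induced ELG1 function.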
The depositor's hits bear a star; ? = inconclusive; / = not tested or not shown; [ ] = another dose, or the depositor's remark. Unless noted, calls come from the whole dose curve; as a rule, active = well fitted curve in the direction sought with a large enough effect; inconclusive = small, poorly fitted or top-dose-only effect, or another doubt; inactive = no such curve, though single readings can be large; an effect the other way counts as inactive or inconclusive. % is set by controls: 0 for no effect and ±100 for the full control effect.

SMILES	TDP1 cell CPT	RORgamma inh	TDP1 cell noCPT	IL1B secr inh	Gal4-VP16 FLuc	ELG1 DNA repair
Cc1ccc(C(=O)O/N=C(\N)Cc2ccc([N+](=O)[O-])cc2)c(Cl)c1	?	-22%	23µM*	?	-17%	?
Cc1ccccc1C(=O)NC1CC2CCCC(C1)N2C(=O)Nc1ccccc1 (stereo not drawn)	9%	19%	5%	-4	8%	7%
Cc1oc(-c2ccc(Cl)cc2)nc1CN1CCCC(C(=O)NCc2cccnc2)C1 (stereo not drawn)	9.2µM*	?	12µM*	-72*	1%	6.5µM*
C/C(CCC(=O)OC[C@@H]1O[C@H](C#Cc2ccccc2)C=C[C@@H]1Oc1ccc(C)cc1)=N/O[C@@H](C)c1cc(-c2c(C)cc(C)cc2C)no1	/	3%[10 µM]	/	/	2%[10 µM]	/
CCOc1ccc(S(=O)(=O)N(CC)CC(=O)NCc2ccncc2)cc1C	-15%	3%	-13%	-4	5%	-1%
CCOC(=O)C1(Cc2cccc(OC)c2)CCN(Cc2cccc(OC)c2OC)CC1	?	-6%	18µM*	-65*	4%	-15%
CCCCc1cc(=O)oc2cc(C)cc(OCC(=O)N3CCC(C(=O)O)CC3)c12	-2%	10%	-5%	-1	-2%	20%
COc1cc(Cl)c(C)cc1NC(=O)c1cnc(N2CCOCC2)c2ccccc12	10µM*	/	9.2µM*	/	/	/
CC1CCCN(CCCNC(=O)C2CC(=O)N(CCc3ccccc3)C2)C1 (stereo not drawn)	-7%	-8%	29%	17	-9%	15%
CCOC(=O)[C@]12CCC=C1N(Cc1cccc3ccccc13)C(=O)[C@H](CC(=O)NCCCCc1ccccc1)C2	23µM*	/	16µM*	-70*	/	/
Cc1noc(C)c1-c1ccc2ncnc(NCC3CCCCN3C)c2c1 (stereo not drawn)	/	-30%	/	/	5%	?
CNC[C@@H]1CC[C@@H](N)[C@@H](O[C@H]2[C@H](O)[C@@H](O[C@H]3OC[C@](C)(O)[C@H](NC)[C@H]3O)[C@H](N)C[C@@H]2N)O1	4%	/	8%	/	/	/
CCCCCCCCCCCCN1[C@@H](CC(=O)OC)c2cc(C(F)(F)F)ccc2S1(=O)=O	?	/	13µM*	38	/	/
C[C@@H](C(=O)N1CCN(C(=O)OC(C)(C)C)CC1)n1cc(-c2cn([C@@H](C)C(=O)N3CCN(C(=O)OC(C)(C)C)CC3)nn2)nn1	/	-3%	/	/	-12%	11%
C[C@@H]1CN([C@H](C)CO)C(=O)c2cc(NC(=O)Nc3ccc(F)cc3)ccc2O[C@@H](C)CCCCO[C@H]1CN(C)S(=O)(=O)c1ccc(Cl)cc1	26µM*	/	?	/	/	/
CCc1ccccc1NC(=O)Cn1c(=O)n(C(C)C)c(=O)c2oc3ccccc3c21	-22%	/	?	/	/	/
CNc1ccc(/C=C2\C=Cc3ccccc32)cc1OC	-5%	/	?	/	/	/
CC(C)(C)OC(=O)NCCCCCc1nnc(SCc2c(F)cccc2Cl)o1	-24%	14%	21µM*	0	-2%	0%
C=CCSc1nnc(NC(=O)c2ccc3c(c2)OCCO3)s1	8%	/	-6%	-3	/	/
COc1cccc(CNC(=O)CCS(=O)(=O)c2ccc3c(c2)CC(C)N3C(=O)C2CC2)c1 (stereo not drawn)	-27%	-14%	-3%	-8	-1%	13%
O=C(Nc1ccccc1F)c1ccc2sc([C@@H]3O[C@H](CO)[C@H](O)[C@H](O)[C@H]3O)nc2c1	0%	/	-7%	-10	/	/
COc1ccc(C(=O)Nc2cc(OC)c(NC(=O)Nc3ccccc3)cc2OC)cc1	?	/	18µM*	-14	/	/
CCC(CC)C(=O)N(C)c1c(C)nc2c(OCC3CCCCC3)cccn12	?	/	13µM*	-16	/	/
CCOC(=O)c1c(C)[nH]c(C)c1S(=O)(=O)N1CCC(C(=O)NCc2cccc(OC)c2)CC1	11%	/	4%	/	/	/
C=CCn1c(SCC(=O)N2CCOCC2)nc2sc3c(c2c1=O)CCCC3	?	6%	18µM*	-77*	16%	18µM*
SMILES	TDP1 cell CPT	RORgamma inh	TDP1 cell noCPT	IL1B secr inh	Gal4-VP16 FLuc	ELG1 DNA repair
Cc1cccc(N(CC(=O)Nc2ccccc2-c2ccccc2)S(=O)(=O)c2ccccc2)c1C	?	31%	23µM*	-5	?	2%
CC[C@H](C)[C@@H](NC(=O)O[C@H]1C(=O)c2cc(OC)ccc2O[C@@H]1c1ccc(OC)c(Br)c1)C(=O)OC	/	-7%	/	/	-5%	/
C=CC(=O)Nc1cc2c(Nc3ccc(F)c(Cl)c3)ncnc2cc1OCCCN1CCOCC1	5.3µM*	/	4.7µM*	/	/	/
COC(=O)c1c(-c2ccccc2)noc1-c1ccccc1	10%	/	5%	22	/	/
Cn1c(=O)c(NC2CCCCC2)c2c3c(cccc31)C(=O)c1ccccc1-2	?	-11%	?	-66*	2%	18µM*
COc1ccc(CNC(=O)C(C#N)c2nc3ccccc3nc2N2CCN(C)CC2)cc1 (stereo not drawn)	?	-18%	-29%	-52*	-11%	-14%
OC[C@@H]1CN(Cc2ccc3c(c2)OCO3)C[C@H](n2cnc3c(NC4CCCC4)ncnc32)O1	?	/	?	-72*	/	/
Cc1cn([C@H]2C[C@H](O)[C@@H](CCC(=O)NCc3ccc(N(C)C)cc3)O2)c(=O)[nH]c1=O	11%	/	-3%	10	/	/
COc1ccc(NC(=O)CN2CCN(CC(=O)Nc3ccccc3F)CC2)c(OC)c1	23µM*	?	?	-12	?	-17%
CCCOc1ccccc1C1NC(=O)NC(C)=C1C(=O)OCc1ccccc1 (stereo not drawn)	23µM*	1%	?	-71*	?	16µM*
Cc1cc(C(=O)N/N=C2/CC(C)CC(C)(C)C2)c(C)o1 (stereo not drawn)	-23%	-14%	?	-6	-6%	4%
CCN(CC)c1ccc(S(=O)(=O)Nc2cc(Cl)ccc2Cl)cc1NC(=S)NC(=O)C1CCCC1	?	5µM*	?	-50*	22µM*	-4%
CC1=NOC(=O)/C1=C\c1ccc2c(c1)OCO2	?	3%	15µM*	-96*	3%	?
CC(=O)Nc1cccc(-c2ccnc3c2CC(C)(C(=O)Nc2cccnc2)O3)c1 (stereo not drawn)	-28%	/	-29%	28	/	/
CCN(CC(=O)Nc1ccc(NC(C)=O)cc1)C(=O)c1cc([N+](=O)[O-])ccc1Sc1ccc(Cl)cc1	?	/	?	0	/	/
N[C@H](C(=O)O)c1cc(O)cc(O)c1	?	2%	-8%	/	5%	/
O=C(COC(=O)/C=C/c1ccco1)Nc1cccc([N+](=O)[O-])c1	-7%	19%	-12%	0	3%	2%
COc1cc(/C=N/Nc2nc(Nc3ccccc3)nc(N3CCOCC3)n2)ccc1OC(=O)c1ccco1	7.3µM*	-22%	4.1µM*	?	5%	?
ClCc1nc2ccccc2c2ccccc12	4.1µM*	-60%	2.6µM*	-8	?	?
c1cncc(-c2nc(NCc3cccs3)c3ccccc3n2)c1	?	29%	?	-7	-11%	?

Screening results from PubChem.
